From the supplement of paper PMC7380943
Structures can show the parent of a compound that is named as a salt.

Key:
[1] = system: CLZ3 (HCA2 human fibroblast dual HR-NHEJ reporter); assay: NHEJ repair efficiency (GFP+ cells) relative to control (log10 fold); higher = more non-homologous end joining; details: 5 µM; doxycycline 0.5 ug/mL
[2] = system: CLZ3 (HCA2 human fibroblast dual HR-NHEJ reporter); assay: HR repair efficiency (tdTomato+ cells) relative to control (log10 fold); higher = more homologous recombination; details: 5 µM; doxycycline 0.5 ug/mL
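For HR repair efficiency (tdTomato+ cells) relative to control in this document: compound given one day before doxycycline, which switches on I-SceI endonuclease expression to create double-strand breaks within the integrated reporter.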
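For NHEJ repair efficiency (GFP+ cells) relative to control in this document: compound given one day ahead of doxycycline, which switches on I-SceI endonuclease to cut the chromosomally integrated reporter and create DSBs.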

SMILES	NHEJ repair efficiency (log10) [1]	HR repair efficiency (log10) [2]
CN1[C@@H]2C[C@@H](OC(=O)[C@H](CO)c3ccccc3)C[C@H]1[C@@H]1O[C@@H]12 [Scopolamine Hydrobromide]	0.039	-0.0275
CC(C)=CCC[C@](C)(O)[C@H]1CC[C@]2(C)[C@@H]1[C@H](O)C[C@@H]1[C@@]3(C)CC[C@H](O)C(C)(C)[C@@H]3[C@@H](O[C@@H]3O[C@H](CO)[C@@H](O)[C@H](O)[C@H]3O)C[C@]12C [Ginsenoside Rh1]	-0.0663	0.25
c1cc2c(cc1[C@H]1OC[C@H]3[C@@H]1CO[C@@H]3c1ccc3c(c1)OCO3)OCO2 [Sesamin]	0.0857	0.185
COC[C@@]12CC[C@H](OC)[C@]34C([C@H]([C@H](OC)[C@H]13)[C@]1(O)[C@H]3[C@@H](OC(=O)c5ccccc5)[C@](O)(C[C@H]34)[C@@H](OC)[C@@H]1O)N(C)C2 [Benzoylhypaconine]	-0.013	0.00783
CCN1C[C@]2(COC)CC[C@H](OC)[C@]34C1[C@H]([C@H](OC)[C@H]23)[C@@]1(OC(C)=O)C[C@H](OC)[C@@]2(O)C[C@@H]4[C@@H]1[C@H]2OC(=O)c1ccc(OC)cc1 [Crassicauline A]	0.00451	0.0792
O=c1ccc2cc3ccoc3c(O)c2o1 [Xanthotoxol]	0.0631	-0.0752
CC(C)=CCC[C@@](C)(O)[C@H]1CC[C@]2(C)[C@@H]1[C@H](O)C[C@@H]1[C@@]3(C)CC[C@H](O[C@@H]4O[C@H](CO)[C@@H](O)[C@H](O)[C@H]4O)C(C)(C)[C@@H]3CC[C@]12C [R-Ginsenoside Rh2]	-0.0662	-0.111
